About 1,600 (0.46%) of roughly 350,000 compounds were called active.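 Rule for the calls: active = activation of at least 50%, plus an integration ratio under a set limit after plate pattern correction; inactive = the rest.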 What follows is part of a selection rich in actives, with near analogues and random picks from the rest.

Consider 86 molecules from PubChem BioAssay AID588473 (Sanford-Burnham Center for Chemical Genomics, 2011).

The experiment relates to CRF-binding protein / CRF receptor 2 complex (human). As to the kind of experiment: activators of CRF-R2 with CRF-BP – cell-based, HEK293, calcium dye fluorescence, uHTS, primary screen (AID 588473).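 Note: plate controls were neutral control wells without compound for no effect and CRF at EC100 for full effect.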 The conditions noted are these: calcium dye fluorescence (FLIPR), at 13.2 µM, active compounds read high, percent of saturating CRF peptide response.
In the case of `COc1cc(OC)c(-n2c(C)cc(C=O)c2C)cc1Cl`, the activation is 0.85% (inactive).

Consider `O=C(NCCc1ccccc1Cl)C1CCC(=O)N(CCCc2ccccc2)C1` (stereo unspecified), for which the activation was -1.43% (inactive).

Turning to `O=C(O)/C=C/c1ccc(S(=O)(=O)N2CCCCCC2)cc1`, the activation was -6.06% (inactive). Turning to `O=C(Nc1cccc2ccccc12)c1onc2c1CCCC2`, the activation is -2.42% (inactive). Consider `C#CCN(N(C)c1ncc(C(F)(F)F)cc1Cl)S(=O)(=O)c1ccc2ccccc2c1`, for which the activation was 64.8% (active). In the case of `COC(=O)Cc1cc(=O)oc2c(C)c(O)ccc12`, the activation was 2.46% (inactive).

In the case of `C[C@H]1CN([C@@H](C)CO)C(=O)Cc2cc(NC(=O)Cc3ccccc3)ccc2O[C@H]1CN(C)S(=O)(=O)c1cccs1`, the activation was 0.76% (inactive).

As for `Nc1nc(SCC(=O)NCCN2CCOCC2)nc2sc3c(c12)CCC3`, the activation is 2.46% (inactive).

For `CN(C(=O)COC(=O)c1ccc(Br)o1)c1c(N)n(Cc2ccccc2)c(=O)[nH]c1=O`, the activation was 1.22% (inactive).

`Oc1ccc(-c2nncn2-c2ccccc2)cc1`: the activation was 0.43% (inactive). In the case of `COc1ccc(C)cc1N(CC(=O)N1CCCC1)S(=O)(=O)c1ccccc1` it was -0.01% (inactive); in that of `Cc1cc(Nc2ccc(C)c(C)c2)n2ncnc2n1`, -1.97% (inactive); in that of `Cc1cccc(C(C)C)c1NC(=O)COC(=O)C1CC(=O)N(Cc2ccccc2)C1` (stereo unspecified), -1.23% (inactive). Regarding `C=C1CCN([C@@H](Cc2ccccc2)C(=O)N2CCOCC2)S(=O)(=O)c2ccccc21`, the activation was 1.4% (inactive). In the case of `CCn1nnnc1SCC(=O)c1ccc(C)cc1C`, the activation was 1.45% (inactive).

For `COc1ccc(C(=O)NC(=S)NNC(=O)c2c(-c3ccccc3)noc2C)cc1`, the activation is 99.3% (active). As for `Cc1ccc(-n2c(C)cc(C(=O)CN3C(=O)C(=O)N(C4CCCC4)C3=O)c2C)cc1`, the activation was 161% (active). Take `CC(C)c1ccc(NC(=O)Cn2ncc3ccccc32)cc1`: the activation was -4.37% (inactive).

As for `CCN(CC)C(=O)C1=C(C)N(Cc2ccc(F)cc2)C(=O)C(CC(=O)NCc2cccc3ccccc23)C1` (stereo unspecified), the activation is -1.12% (inactive).

`COc1cc(C)ccc1OCC(=O)OCC(=O)c1ccc[nH]1`: the activation was 2.06% (inactive). With `Cc1ccc(Nc2c(O)nc[nH]c2=O)cc1C`, the activation is -0.7% (inactive). In the case of `Cc1ccccc1Cn1nc(C)c(NC(=O)C(F)(F)F)c1C`, the activation was -0.93% (inactive). Under `O=S(=O)(c1cccc(C(F)(F)F)c1)N1CCN(c2cnccn2)CC1` stands -0.32% (inactive). In the case of `O=C(N/N=C/c1sc(N2CCCCC2)nc1-c1cccs1)c1cccnc1` it was 62.8% (active); in that of `c1ccc(C(=NNc2nc3ccccc3s2)c2ccccn2)cc1`, 5.4% (inactive); in that of `Cc1cccc(C(=O)N2CCN(S(=O)(=O)N3CCCCC3)CC2)c1`, -0.46% (inactive). As for `CC1Sc2ccc(S(=O)(=O)CCC(=O)NCc3ccccc3Cl)cc2NC1=O` (stereo unspecified), the activation is -3.65% (inactive). Under `CN(C)c1ccc(/C=C2\NC(=S)N(Cc3ccccc3)C2=O)cc1` stands 191% (active); under `C[C@@H]1NS(=O)(=O)c2cc(Cl)ccc2O[C@@H]1c1ccccc1`, -1.15% (inactive); under `COc1cc(C(=O)NNC(=O)CN2C(=O)NC3(CCCC3)C2=O)cc(OC)c1OC`, 0.66% (inactive). In the case of `Cc1onc(-c2ccccc2)c1C(=O)N=C(N)c1ccc(Cl)cc1` it was 2.16% (inactive).

For the molecule `COc1ccccc1CNC(=O)C1CCCN(S(=O)(=O)c2cccc3cccnc23)C1` (stereo unspecified), the activation was -0.51% (inactive).

With `CCCCCCc1cc2cc(-c3nnc(-c4ccccc4)o3)c(=O)oc2cc1O`, the activation was 269% (active). Under `COc1cc(OC)cc(C(=O)NCC(=O)OCC(=O)NC(C)CCc2ccccc2)c1` (stereo unspecified) stands -1.06% (inactive); under `Nc1cc(C(=O)N2CCN(c3ccccc3Cl)CC2)ccc1N1CC2CC(C1)c1cccc(=O)n1C2` (stereo unspecified), 0.29% (inactive); under `CCC(=O)Nc1cc(C(F)(F)F)ccc1N1CCCC1`, -0.05% (inactive). Consider `CC(C)CC(=O)NC(=S)NNC(=O)c1cccc([N+](=O)[O-])c1`, for which the activation is 55% (active).

For the molecule `COc1ccc2c(c1)C(=O)CC(c1ccccc1)O2` (stereo unspecified), the activation was -2.49% (inactive). Under `COc1ccc(CCNC(=O)CN(c2ccccc2)S(=O)(=O)c2ccccc2)cc1` stands -0.58% (inactive); under `Cc1ccc(C(=O)N/C(=C\c2cccs2)C(=O)NCCc2ccccn2)cc1C`, -0.29% (inactive).

With `COc1ccc(-c2ocnc2C(=O)Nc2ccc3c(c2)CCC3)cc1`, the activation was 1.68% (inactive).

In the case of `O=C(O)c1ccc(S(=O)(=O)c2ccccc2)s1`, the activation was 0.6% (inactive). In the case of `N#C/C(=C/c1ccc(N2CCOCC2)o1)C(=O)N1CCOCC1` it was 67.4% (active). In the case of `C[C@H]1NS(=O)(=O)c2cc(Cl)ccc2O[C@@H]1c1ccccc1` it was -0.01% (inactive). For `COc1ccccc1-c1nnc(-c2ccc(F)cc2)o1`, the activation was 0.06% (inactive). Regarding `CCNc1nc(Oc2ccc(C(=O)OC)cc2)nc(N2CCOCC2)n1`, the activation is 1.34% (inactive). In the case of `Cn1c2c(c(=O)n(C)c1=O)CN(Cc1ccco1)CN2` it was 2.8% (inactive). On to `Cc1cccc(CC2(O)C(=O)Nc3ccccc32)n1` (stereo unspecified), for which the activation was -0.62% (inactive). Under `COc1ccc([C@H]2CC(=O)C=C(/C=C/c3ccc(Cl)cc3)C2)cc1` stands 2.34% (inactive); under `Cc1ccc(C(CC(=O)O)NC(=O)c2ccc(S(=O)(=O)N3CCCC3)cc2)cc1` (stereo unspecified), 0.98% (inactive). For the molecule `COc1ccccc1C(=O)Nc1ccccc1C(=O)Nc1ccccc1`, the activation was 0.57% (inactive).

With `CCCCC(=O)NNC(=S)NC(=O)C(c1ccccc1)c1ccccc1`, the activation is 135% (active). In the case of `O=C(NC(=O)N1CCOCC1)c1ccccc1` it was 5.54% (inactive); in that of `CNc1nc2c(C)cccn2c(=O)c1C=Nc1ccc(OC)cc1`, -0.9% (inactive); in that of `CCOC(=O)/C(C#N)=C/c1ccc(N2CCN(Cc3ccccc3)CC2)cc1`, 100% (active). In the case of `CC(=O)NC12CC3CC(C1)CC(C(=O)N1CCN(S(=O)(=O)c4cccs4)CC1)(C3)C2` it was -0.5% (inactive).

Turning to `CCOc1cc(C=NNC(=O)CCCC(=O)NN=Cc2ccc(O)c(OCC)c2)ccc1O`, the activation was -2.14% (inactive). In the case of `O=C(O)CSc1nccc2ccccc12` it was -1.24% (inactive).

On to `COc1ccc(CN2CCn3ncc(C(=O)Nc4ccc(Cl)cc4Cl)c3C2=O)cc1`, for which the activation was 1.96% (inactive). Under `CCOC(=O)c1c(NC(C)=O)sc2c(O)c(Br)ccc12` stands 1.34% (inactive). For the molecule `O=C(CN1CCN(C2CCS(=O)(=O)C2)CC1)N1N=C(c2ccc(Cl)cc2)CC1c1ccco1` (stereo unspecified), the activation is 0.41% (inactive). Under `CC(=O)NC(=S)NNC(=O)c1ccc(Br)cc1` stands -4.92% (inactive).

`CN(C)S(=O)(=O)c1ccc(C(=O)NCC2(N3CCOCC3)CCCCC2)cc1`: the activation was 0.88% (inactive). Under `Cc1cccc(-c2nnc(SCC(=O)O)n2Cc2ccccc2)c1` stands -1.45% (inactive); under `CC(C)C(=O)NC(=S)Nc1ccccc1F`, -2.1% (inactive). On to `Cc1c(NC(=O)C(=O)N/N=C/c2cccs2)c(=O)n(-c2ccccc2)n1C`, for which the activation was 4.78% (inactive). In the case of `COc1ccc(-n2c(-c3ccc(Cl)cc3)n[nH]c2=S)c(OC)c1` it was -2.26% (inactive); in that of `O=C(Nc1ccc2c(c1)OCCO2)C1CCCC1`, -0.49% (inactive). Under `COc1ccc(C2=CC(c3cccc(OC)c3)n3nnnc3N2)cc1` (stereo unspecified) stands 69.7% (active). For the molecule `Cc1cccc(NC(=O)C(C)N2C(=O)C3C4CC(C(Br)C4Br)C3C2=O)c1` (stereo unspecified), the activation is 73.2% (active). As to `CCOc1ccccc1C1CC(c2ccccc2)Nc2nc(N)nn21` (stereo unspecified), the activation is 8.41% (inactive). For the molecule `O=C(COc1ccc(Cl)cc1)NC(=S)Nc1ccccc1N1CCOCC1`, the activation is 1.42% (inactive).

For `CN(CC(=O)Nc1ccc(C(N)=O)cc1)S(=O)(=O)c1ccc2c(c1)OCCO2`, the activation was 3.57% (inactive). In the case of `O=[N+]([O-])c1cc(Br)c(O)c(/C=N/Nc2nc3ccccc3s2)c1` it was 82.8% (active); in that of `CC(C)n1c(CN2CCN(Cc3ccccc3)CC2)nc2ccccc21`, 1.04% (inactive); in that of `COc1cc(/C=C2\C(=N)N3N=C(CC(=O)N4CCOCC4)SC3=NC2=O)cc(OC)c1OC`, -0.4% (inactive).

In the case of `Cc1cccn2c(=O)c3cc(C#N)c(=NC(=O)c4cccnc4)n(CC4CCCO4)c3nc12` (stereo unspecified), the activation was 56.4% (active).

Turning to `Cc1cc(NS(=O)(=O)c2ccc(NC(=O)c3cccnc3)cc2)nc(C)n1`, the activation was -0.63% (inactive). In the case of `COc1ccc(-c2nnc(NC(=O)CS(=O)(=O)c3ccc(Cl)cc3)o2)c(OC)c1` it was -1.55% (inactive); in that of `CCN(CC)c1ccc2cc(C(N)=O)/c(=N\NC(=O)c3ccncc3)oc2c1`, 264% (active). In the case of `O=C(N1CCOCC1)N1CCOCC1` it was -0.16% (inactive); in that of `CC1CN(Cc2ccccc2)C(=S)NC1=O` (stereo unspecified), -2.85% (inactive); in that of `CC1CCN(c2ccc3c(c2)S(=O)(=O)c2cc(C(=O)O)ccc2C3=O)CC1`, 3.35% (inactive). In the case of `COC(=O)C1(O)CC(C(C)C)=NN1C(=O)c1ccc(Cl)cc1` (stereo unspecified) it was 0.23% (inactive).

Consider `Cc1ccc(CNC(=O)c2cccc3c2C(=O)c2ccc(N4CCC(C)CC4)cc2S3(=O)=O)cc1`, for which the activation was 56.2% (active). Under `Cc1cccc(OCC(=O)Nc2ccc(NC(=O)c3ccco3)c(C)c2)c1` stands 0.25% (inactive).
